Measured potencies and affinities stand elsewhere. Calls of active or inactive are those of the source. The rule behind the calls is not given here.

In this assay the target is CAAX prenyl protease 2 (Homo sapiens) (UniProt Q9Y256). As to the kind of experiment: human Rce1 protease inhibitors, dose response, biochemical, yeast membranes, quenched-peptide fluorescence, cherry-pick (AID 588849). The settings on record: yeast membrane fractions expressing human Rce1, quenched-peptide fluorescence, 4 h; series mostly up to 10 µM.
Chain of CAAX prenyl protease 2 (Homo sapiens) (Q9Y256 whole entry, looked up): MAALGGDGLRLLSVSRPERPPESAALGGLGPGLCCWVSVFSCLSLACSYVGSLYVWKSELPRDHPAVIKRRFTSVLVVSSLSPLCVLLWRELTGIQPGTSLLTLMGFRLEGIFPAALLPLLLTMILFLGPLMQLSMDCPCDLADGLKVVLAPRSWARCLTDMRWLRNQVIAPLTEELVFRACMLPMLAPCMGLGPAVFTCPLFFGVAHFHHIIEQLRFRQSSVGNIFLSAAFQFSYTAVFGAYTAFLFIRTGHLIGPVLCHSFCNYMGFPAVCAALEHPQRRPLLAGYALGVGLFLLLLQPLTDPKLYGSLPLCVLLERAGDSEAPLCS
For `CCOc1ccc(N(Cc2ccc(OC)cc2)C(=O)c2ccco2)cc1`, the outcome was inactive.
Next, `O=C(c1cnc(Cl)c(Cl)c1)N1CCC(Cc2ccccc2)CC1`: “inactive”; `Nc1nnc(-c2ccncc2)s1`: “inactive”; `CCCN(CCC)CCNC(=O)c1cc2c(-c3ccccc3F)nn(C)c2s1`: “inactive”.
In the case of `COc1ccccc1NC(=O)/C(=C\c1cccnc1)NC(=O)c1ccc(C)cc1` it was “inactive”; in that of `COc1ccc(N2CCN(C(=O)c3cc(-c4cccs4)nc4ccccc34)CC2)cc1`, “inactive”; in that of `CCn1cc(C(=O)NCCO)c(=O)c2cc(F)c(N3CCN(C)CC3)cc21`, “inactive”.
`Cc1ccc(C(=O)c2c3ccc(C(F)(F)F)cc3[n+]([O-])n2CCCC(N)=O)cc1`: the result was inactive.
`CC(C)c1ccc(NC(=O)COc2nncc3ccccc23)cc1`: the molecule was called inactive.
In the case of `CCC(C)Sc1cc(-c2nc3ccccn3c2NC2CCCCC2)ccc1OC` (centres undefined) it was “inactive”; in that of `Cc1cccc(NS(=O)(=O)c2ccc(C)c(C(=O)OCC(=O)Nc3cc(C)on3)c2)c1`, “inactive”; in that of `c1ccc(CNc2nc(N3CCN(Cc4ccccc4)CC3)nc3ccccc23)cc1`, “inactive”.
Next, `CCCOc1ccccc1C(=O)NCCCC(=O)O`: “inactive”; `CCOc1ccc(N(CC(=O)NC2CC3CCC2C3)S(=O)(=O)c2ccccc2)cc1` (centres undefined): “inactive”.
With `N=c1c2c(ncn1Cc1ccco1)Oc1ccc3ccccc3c1C2c1ccccc1` (centres undefined), the outcome was inactive.
For the molecule `Cc1ccc(C(=O)c2c3ccc(C(F)(F)F)cc3nn2CCC(N)=O)cc1`, the molecule was called inactive.
In the case of `COc1ccc([N+](=O)[O-])cc1CSc1ccccn1` it was “inactive”.
Regarding `CCSCCOC(=O)C1=C(C)NC(=O)NC1c1ccccc1` (centres undefined), the outcome was inactive.
For `COc1cccc(/C=N/NC(=O)c2nnn(-c3nonc3N)c2C(C)C)c1OCc1ccc(F)cc1`, the molecule was called inactive.
With `COc1cccc(-c2csc(N3CCN(C(=O)NC45CC6CC(CC(C6)C4)C5)CC3)n2)c1`, the call was inactive.
As to `CCC1CCCCN1C(=O)NC(=O)c1ccccc1` (centres undefined), the molecule was classed as inactive.
Next, `CCOC(=O)c1sc2nc(C3CC3)cc(-c3ccc(F)cc3)c2c1N`: “inactive”.
Turning to `COc1ccc(-c2nc(CC(=O)O)cs2)cc1OC`, the call was inactive.
On to `COc1ccc(/C=N/NC(=O)c2ccc(Cl)cc2)cc1COC(C)=O`, for which the molecule was classed as inactive.
In the case of `CCCCNC(=S)NNC(=O)CCn1cc(C)cn1` it was “inactive”; in that of `N=c1c(C(=O)NCc2ccc(F)cc2)cc2c(=O)n3ccccc3nc2n1Cc1cccnc1`, “inactive”; in that of `O=C(COc1ncnc2cc([N+](=O)[O-])ccc12)NC(=O)NC1CCCCC1`, “inactive”.
As for `Nc1nc2c(ncn2COC(CO)CO)c(=O)[nH]1`, the result was inactive.
Next, `Cc1cc2cc(C(=O)N3CCc4c([nH]c5ccccc45)C3c3ccccn3)ccc2o1` (centres undefined): “inactive”; `Cc1ccc(SCc2c(C(=O)N/N=C/c3ccccc3)nnn2-c2nonc2N)cc1`: “inactive”; `Cc1nn(CCC(=O)O)c2nc(-c3cccnc3)cc(C(F)(F)F)c12`: “inactive”.
Consider `CCOc1ccc(OCC)c(NC(=O)c2nnn(CC(=O)Nc3cc(C)cc(C)c3)c2N)c1`, for which the outcome was inactive.
Next, `Cc1ccc2nc(N(CCN(C)C)C(=O)c3ccc4ccccc4c3)sc2c1`: “inactive”; `c1ccn2cc(-c3ccc4c(c3)OCCO4)nc2c1`: “inactive”.
Next, `CC(Cc1cccs1)NC(=O)Nc1ccc([N+](=O)[O-])cc1` (centres undefined): “inactive”; `CN(C)CCNc1ncnc2oc(-c3ccccc3)c(-c3ccccc3)c12`: “inactive”; `CCn1cc(/C=C(\NC(=O)c2ccccc2Cl)C(=O)N2CCOCC2)c2ccccc21`: “inactive”.
Next, `CC1CCN(C(=O)C2CCN(S(=O)(=O)c3ccc(-n4cnnn4)cc3)CC2)CC1`: “inactive”.
For the molecule `CCCCNC(=S)N=Nc1c(O)n(Cc2ccccc2)c2ccccc12`, the result was inactive.

Values taken from PubChem BioAssay AID588849 (Broad Institute, 2011).
